In all, about 5,500 compounds went through this assay and about 2,000 (36%) were called active. Another 18% or so got no clear call; they are omitted. The list shows a part of the results. A number with no mark means an inactive call. Rule as the data show it: active = normalized growth mostly below about 0.91 (no sharp cut-off); inconclusive = no clear call, values can overlap the other calls; inactive = mostly above about 0.92.
Experiment: chemical genetic growth profiling, strain panel (AID 1159580);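 also: tested at 20 µM; growth read once vehicle control cultures reached saturation at 30 °C; 1 = growth at the plate median or of vehicle wells; lower values mean less growth of the strain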
Settings: growth OD
[1] = S. cerevisiae deletion strains, locus YAL013W, strain DEP1, hits give low values
[2] = S. cerevisiae deletion strains, locus YGR078C, strain PAC10, hits give low values
[3] = S. cerevisiae deletion strains, locus YNL128W, strain TEP1, hits give low values
[4] = S. cerevisiae deletion strains, locus YNL322C, strain KRE1, hits give low values
[5] = S. cerevisiae deletion strains, locus YPL055C, strain LGE1, hits give low values
[6] = S. cerevisiae deletion strains, locus YPL241C, strain CIN2, hits give low values
[7] = S. cerevisiae deletion strains, locus YBR229C, strain ROT2, hits give low values
[8] = S. cerevisiae deletion strains, locus YDL101C, strain DUN1, hits give low values
[9] = S. cerevisiae deletion strains, locus YDL134C, strain PPH21, hits give low values
[10] = S. cerevisiae deletion strains, locus YDR150W, strain NUM1, hits give low values
[11] = S. cerevisiae deletion strains, locus YEL061C, strain CIN8, hits give low values
[12] = S. cerevisiae deletion strains, locus YHR030C, strain SLT2, hits give low values
[13] = S. cerevisiae deletion strains, locus YHR087W, strain rtc3, hits give low values
[14] = S. cerevisiae deletion strains, locus YJR043C, strain POL32, hits give low values
[15] = S. cerevisiae deletion strains, locus YJR075W, strain HOC1, hits give low values
[16] = S. cerevisiae deletion strains, locus YKL190W, strain CNB1, hits give low values
[17] = S. cerevisiae deletion strains, locus YLR039C, strain RIC1, hits give low values
[18] = S. cerevisiae deletion strains, locus YLR058C, strain SHM2 (second series), hits give low values
[19] = S. cerevisiae deletion strains, locus YLR085C, strain ARP6, hits give low values
[20] = S. cerevisiae deletion strains, locus YLR262C, strain YPT6, hits give low values
[21] = S. cerevisiae deletion strains, locus YML094W, strain GIM5, hits give low values
[22] = S. cerevisiae deletion strains, locus YMR219W, strain ESC1, hits give low values
[23] = S. cerevisiae deletion strains, locus YMR307W, strain GAS1, hits give low values
[24] = S. cerevisiae deletion strains, locus YNL153C, strain GIM3, hits give low values
[25] = S. cerevisiae deletion strains, locus YNL298W, strain CLA4 (second series), hits give low values
[26] = S. cerevisiae deletion strains, locus YNR030W, strain Alg12, hits give low values
[27] = S. cerevisiae deletion strains, locus YPR135W, strain CTF4, hits give low values

Cc1ccc(=O)n(-c2ccccc2)c1
normalized growth [1]: 1
normalized growth (S. cerevisiae deletion strains, locus YAL040C, strain CLN3, hits give low values): 1.01
normalized growth (S. cerevisiae deletion strains, locus YCL061C, strain MRC1 (second series), hits give low values): 1
normalized growth (S. cerevisiae deletion strains, locus YDR363W, strain ESC2, hits give low values): 1
normalized growth (S. cerevisiae deletion strains, locus YER002W, strain NOP16, hits give low values): 0.975
normalized growth [2]: 1.02
normalized growth [3]: 0.991
normalized growth (S. cerevisiae deletion strains, locus YNL175C, strain NOP13, hits give low values): 1
normalized growth (S. cerevisiae deletion strains, locus YNL197C, strain WHI3, hits give low values): 1.01
normalized growth (S. cerevisiae deletion strains, locus YNL224C, strain SQS1, hits give low values): 1.01
normalized growth [4]: 0.998
normalized growth (S. cerevisiae deletion strains, locus YOR083W, strain WHI5 (second series), hits give low values): 1.01
normalized growth [5]: 1.02
normalized growth [6]: 1

CC1=NN(c2cccc(S(N)(=O)=O)c2)C(=O)C1
normalized growth [1]: 1.01
normalized growth [7]: 1
normalized growth [8]: 1.03
normalized growth [9]: 0.978
normalized growth [10]: 0.985
normalized growth [11]: 1
normalized growth [2]: 1
normalized growth [12]: 1.04
normalized growth [13]: 1.01
normalized growth [14]: 0.999
normalized growth [15]: 1.03
normalized growth [16]: 0.985
normalized growth [17]: 0.975
normalized growth [18]: 0.998
normalized growth [19]: 1.04
normalized growth [20]: 0.952
normalized growth [21]: 1.12
normalized growth [22]: 1.01
normalized growth (S. cerevisiae deletion strains, locus YMR263W, strain SAP30, hits give low values): 0.994
normalized growth [23]: 1.04
normalized growth [3]: 0.977
normalized growth [24]: 1.01
normalized growth [25]: 1.01
normalized growth [4]: 1.01
normalized growth [26]: 0.999
normalized growth [5]: 1.03
normalized growth [27]: 1.08

CC(C)(C)C1=NN(c2ccccc2)C(=O)C1
normalized growth [1]: 0.973
normalized growth [7]: 0.959
normalized growth (S. cerevisiae deletion strains, locus YCL061C, strain MRC1, hits give low values): 0.966
normalized growth [8]: 0.983
normalized growth [9]: 0.975
normalized growth [10]: 0.952
normalized growth [11]: 0.994
normalized growth [2]: 0.956
normalized growth [12]: 0.863
normalized growth [13]: 1
normalized growth [14]: 1.01
normalized growth [15]: 0.939
normalized growth [16]: 0.956
normalized growth [17]: 0.666 (active)
normalized growth [18]: 0.972
normalized growth [19]: 0.637 (active)
normalized growth [20]: 0.707 (active)
normalized growth [21]: 0.984
normalized growth [22]: 0.966
normalized growth [23]: 0.803
normalized growth [24]: 0.981
normalized growth [25]: 0.929
normalized growth [4]: 0.981
normalized growth [26]: 0.888
normalized growth (S. cerevisiae deletion strains, locus YOL006C, strain TOP1, hits give low values): 0.808
normalized growth [5]: 1.03
normalized growth [6]: 0.89
normalized growth [27]: 0.656
normalized growth (S. cerevisiae strains, strain wild type, hits give low values): 0.884 (active)
